Screens deposited in PubChem BioAssay by National Center for Advancing Translational Sciences (NCATS).
The list is not random: actives were taken first. Their share in the collection is about 19%.
IL1B secr inh: qHTS for Inhibitors of Inflammasome Signaling: IL-1-beta AlphaLISA Primary Screen; THP-1 LPS/ATP IL-1B secretion, AlphaLISA, 16 h; hits give low values; activity change, % at 57.5 µM; 4.7% of 360,000 active; in the data active = activity change below about -50%; inconclusive = mostly about -30% to -49%
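THP-1 cells pretreated 1 hr with compounds (up to 57.5 uM final), then stimulated with LPS (250 ng/mL final) plus ATP (1.25 mM final); secreted IL-1B measured by AlphaLISA after 16 hr, decreased signal indicating inhibition.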
HT1080NT lethal: qHTS for induction of synthetic lethality in tumor cells producing 2HG: qHTS for the HT-1080-NT fibrosarcoma cell line | 1.6% of 360,000 active | AID 686970, 2013 | Potency, µM (doses to about 46.1 µM), for inactives: at the highest dose activity, negative = less viability, most hits filed as cytotoxic | HT-1080-NT fibrosarcoma viability, CellTiter-Glo ATP luminescence, 48 h;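 also: NT is the 2HG producing partner of a matched IDH1 knockdown line; potency is read from the fitted curve at half-maximal effect; 0% = DMSO-treated cells and -100% = media-only wells without cells; nearly all actives have a fitted effect of over 55% in size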
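HT-1080-NT; 750 cells/well; 5% FBS RPMI; 48 h compound, 37 degrees C; CellTiter-Glo luminescence; curve fitting and curve-class assignment.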
TDP1 cell noCPT: qHTS for Inhibitors of human tyrosyl-DNA phosphodiesterase 1 (TDP1): qHTS in cells in absence of CPT; DT40 Tdp1-/- hTDP1 cells, no CPT, ATP luminescence, 48 h; Potency, µM (doses to about 46.2 µM), for the others: at the highest dose activity change, negative = growth inhibition, hits mostly inhibitors; 15% of 420,000 active; also: potency is read from the fitted curve at half-maximal effect; nearly all actives have a fitted effect of over 55% in size
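Luminescent ATP content (CellTiter-Glo) served as the growth readout. Knockout chicken DT40 cells expressing human TDP1 were exposed to compounds without camptothecin for a minimum 48 hr at 37 °C.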
HT1080 IDH1KD tx: qHTS for induction of synthetic lethality in tumor cells producing 2HG: qHTS for the HT-1080-IDH1KD cell line; 2% of 360,000 active; Potency, µM (doses to about 46.1 µM), for the others: top-dose activity, negative = toxicity, usual class: cytotoxic; HT-1080 IDH1 knockdown viability, ATP luminescence, 48 h;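 also: potency is read from the fitted curve at half-maximal effect; 0% = DMSO wells and -100% = cell-free medium wells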
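CellTiter-Glo luminescence after 48 h compound exposure at 37 degrees C of IDH1-knockdown HT-1080 cells in 5% FBS RPMI. %Activity scaled between DMSO wells and cell-free media wells, with curves fitted and assigned curve classes.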
TDP1 cell CPT: qHTS for Inhibitors of human tyrosyl-DNA phosphodiesterase 1 (TDP1): qHTS in cells in presence of CPT; chicken DT40 Tdp1-/-;hTDP1 cells + 20 nM CPT, ATP luminescence, 48 h; AID 686979, 2013; Potency, µM (series often up to 46.2 µM), for the others: at the highest dose activity change, negative = growth inhibition, usual class: inhibitors; 12% of 420,000 active; also: potency is read from the fitted curve at half-maximal effect; nearly all actives have a fitted effect of over 55% in size
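Cell growth measured by CellTiter-Glo luminescence after a minimum 48 h, 37 C compound exposure with 20 nM CPT in Tdp1-knockout DT40 cells stably expressing hTDP1, seeded 400/well; qHTS titration format.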
ELG1 DNA repair: qHTS screen for small molecules that inhibit ELG1-dependent DNA repair in human embryonic kidney (HEK293T) cells expressing luciferase-tagged ELG1; Potency, µM (doses to about 46.1 µM), without a hit: at the highest dose activity change, negative = inhibition, hits mostly inhibitors; HEK293T ELG1-luciferase reporter, luminescence, 16 h; DNA damage induced by 5-fluorouridine; 2.3% of 330,000 active; also: potency is read from the fitted curve at half-maximal effect; nearly all actives have a fitted effect of over 55% in size
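Luminescence from the luciferase reporter, measured 30 min after ONE-Glo reagent at room temperature, was the read-out. Beforehand, 2,000 cells per well were exposed for 16 hr at 37 °C to 5-fluorouridine together with compound or vehicle.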
* hit, by the source's call; ? = inconclusive; nt = no result given; [ ] = dose if it differs, or a comment. Unless noted, calls follow the shape of the dose curve; as a rule, active = well fitted curve in the direction sought with a large enough effect; inconclusive = small, poorly fitted or top-dose-only effect, or another doubt; inactive = no such curve, though single readings can be large; an effect the other way counts as inactive or inconclusive. Unless noted, % is scaled to controls: 0 for no effect and ±100 for the full control effect.

SMILES	IL1B secr inh	HT1080NT lethal	TDP1 cell noCPT	HT1080 IDH1KD tx	TDP1 cell CPT	ELG1 DNA repair
CCn1nc(C(=O)Nc2cc(Cl)ccc2-n2cncn2)c2ccccc2c1=O	6	9%	-9%	14%	3%	6%
CCCCCc1c(CC)ncn1CCc1ccccc1OC	?	26µM*	2.9µM*	?	4.6µM*	nt
Cc1nc2nc[nH]c2cc1Br	12	3%	-4%	-5%	-1%	0%
Cc1c(C2(O)CCCCC2)[nH]c2cnccc12	6	-6%	-16%	-6%	-14%	?
CCCCc1c(CCC)c(=N)c2ccccc2n1C	-77*	-15%	5.2µM*	21µM*	23µM*	?
O=C(Nc1ccccc1C(=O)O)c1ccc(NC(=O)c2ccc(Br)o2)cc1	42	4%	?	?	?	-13%
CS/C(=N\S(=O)(=O)c1ccc(Cl)cc1)c1ccccc1	10	5%	-23%	0%	-12%	0%
CCOc1ccc(Sc2cc(C(=O)NCc3ccc(C)cc3)c3ccccc3n2)cc1	nt	nt	-22%	nt	-24%	nt
COc1ccc2c(c1O)C(=O)c1ccccc1C2=O	nt	nt	nt	nt	nt	9%
CNC(=O)C1CCN(S(=O)(=O)c2c(C)noc2/C=C/c2ccc(OC)cc2)CC1	-20	0%	-25%	10%	-7%	?
COc1ccc(-c2[nH]c3ccccc3c2SCCNC(=O)c2cc(OC)c(OC)c(OC)c2)cc1	nt	nt	3.7µM*	nt	5.2µM*	nt
COc1cc(OC)c2c(=O)c(-c3ccccc3)c(C)oc2c1OC	nt	nt	-1%	nt	11%	nt
COc1ccccc1CNC(=O)c1ccc2ccccc2n1	-20	-8%	?	7%	-28%	10%
COc1ccc(NC(=O)CN2C(=O)NC(C)(C3CC3)C2=O)c(OC)c1 (centres undefined)	8	6%	-3%	1%	1%	16%
CC(C)(C)Sc1ccc2nc3c(n2c1)CCCC3	-16	-13%	5.8µM*	-14%	21µM*	?
Cc1ccc2nc(C)c(C(=O)NN=C3CCN(C)CC3)n2c1	65	5.2µM*	8%	5.2µM*	6%	-20%
CC(=O)Nc1ccc(CC(=O)NCCC(c2ccccc2)c2ccccc2)cc1	1	26µM*	18µM*	33µM*	16µM*	-8%
Cc1ccc(-c2onc(C)c2C)cc1S(=O)(=O)N1CCc2ccccc21	nt	nt	23µM*	nt	13µM*	nt
Cc1cc(N)ccc1NC(=O)CN1CCOCC1	0	1%	5%	7%	3%	13%
C=CCn1c(N2CCN(c3ccc(OC)cc3)CC2)nc2c1c(=O)n(C)c(=O)n2C	-16	5%	18µM*	-24%	21µM*	16µM*
Cc1ccc2nc(-c3ccc(NC(=S)NCC(C)(C)CN(C)C)cc3)sc2c1	0	0%	6.5µM*	9%	6.5µM*	nt
O=C(Nc1ccccc1N1CCN(C(=O)c2ccc(Cl)cc2)CC1)c1cc(Br)ccc1Cl	-12	-2%	15µM*	6%	?	-3%
Cc1ccc(S(=O)(=O)Nc2ccccn2)cc1[N+](=O)[O-]	11	7%	-17%	3%	9%	1%
C/C(=N\NC(=O)c1ccc(O)cc1)c1cccc(NC(=O)c2ccccc2C)c1	-7	1%	23µM*	-7%	?	29%
COc1cccc(CNC(=O)c2c(OC)cc(=O)n3c2CCN(C(=O)c2ccc(Cl)cc2)CC3)c1	nt	nt	5%	nt	-1%	nt
SMILES	IL1B secr inh	HT1080NT lethal	TDP1 cell noCPT	HT1080 IDH1KD tx	TDP1 cell CPT	ELG1 DNA repair
CCc1nc(SCC(=O)Nc2ccc(NC(C)=O)cc2)n[nH]1	nt	nt	4%	nt	3%	nt
COc1ccc(OC)c(N2CC(O)=C(c3nc4ccccc4s3)C2=N)c1	-28	-11%	?	-17%	?	0%
Cc1occc1C(=O)NNC(=S)NC(=O)COc1ccc(Cl)cc1Cl	7	0%	18µM*	-19%	?	?
Cn1c(NCC(O)c2ccccc2)nc2c1c(=O)n(Cc1ccc(Cl)c(Cl)c1)c(=O)n2C (centres undefined)	-67*	21µM*	21µM*	18µM*	21µM*	nt
CC(C)NC(=O)CSCc1c(Cl)cccc1Cl	-8	7%	15µM*	-1%	?	12%
CCCCOC(=O)c1ccc(NC(=O)c2ccc3c(c2)CCN3S(C)(=O)=O)cc1	nt	nt	?	nt	-25%	nt
Cc1ccc(N2CCN(C(=S)Nc3ccccc3C)CC2)cc1	0	3%	0%	7%	6%	?
Cc1ccc(SCC(=O)NC(=O)NC2CCCC2)c(C)c1	-1	-11%	-26%	-9%	-7%	-2%
Cc1ccc(C(=O)NCC(=O)NCCc2ccc(S(N)(=O)=O)cc2)s1	5	0%	2%	3%	1%	?
COC(=O)c1cccc(C(=O)N2CCc3c(cnc(C)c3CNC(=O)/C=C/c3cccs3)C2)c1	nt	nt	-5%	nt	9%[9.04 µM]	nt
CC(C)n1c(=O)n(CC(=O)NCC2CCCO2)c(=O)c2c3c(sc21)COC(C)(C)C3 (centres undefined)	-5	0%	-6%	1%	9%	6%
COc1ccc(/C=N/NC(=O)c2ccc(NC(=O)c3ccccc3Br)cc2)cc1	-56*	-13%	?	-21%	?	?
Cc1cc(C(=O)OC(C)C(=O)Nc2cccc(Cl)c2)on1 (centres undefined)	3	11%	-24%	5%	-3%	12%
Cc1ccc(NC(=O)CN(C)C(=O)c2ccc(NS(=O)(=O)c3ccc4[nH]c(=O)[nH]c4c3)cc2)cc1	-7	-1%	1%	1%	-3%	23%
